The source of these data is PubChem BioAssay (NCATS).

Results filed as inconclusive are left out. Entries that show only a call come without a potency. Calls of active or inactive are those of the source. The call rests on the fitted dose curve; in most records, active means well fitted inhibition curve with a large enough effect; inconclusive means small, poorly fitted or top-dose-only effect, or effect the other way; inactive means no such curve, though single readings can be large or run the other way.
Potency means the concentration at half of the fitted maximal effect.

This test is described as follows: High Content Imaging Cell-Based qHTS for Inhibitors of the mTORC1 Signaling Pathway in MEF Cells (AID 2667). The note with it: series mostly up to 38.3 µM. An excerpt: NIH Molecular Libraries Probe Production Centers Network [MLPCN]
NIH Chemical Genomics Center [NCGC]
Assay Submitter (PI): Blenis, John; Hoffman, Greg; Harvard University
NCGC Assay Overview: The mammalian target of rapamycin (mTOR) is an intracellular serine/threonine kinase Aberrant regulation of mTOR signaling plays a causative role in a number of human diseases, including cancer, benign tumors such as lymphangioleiomyomatosis (LAM) and Tuberous Sclerosis Complex (TSC), and metabolic diseases such as diabetes and obesity. This project aims to identify inhibitors of ribosomal protein S6 (rpS6) phosphorylation. The phosphorylation of rpS6 is a key event downstream of mTOR activation. The assay uses a phospho-specific antibody of phospho-rpS6 to detect inhibitors of mTOR activation. Mutations in the Tsc1 and Tsc2 genes are the underlying genetic lesions responsible for TSC, causing constitutive activation of the mTORC1 pathway and leading to profound effects on cell metabolism. Aberrant metabolism in cancer has recently received significant attention as a target to develop therapeutic agents in the treatment of cancer.1 As Tsc2-/- cells have lost the ability to respond to energy and growth factor deprivation, these cells are unable to properly down regulate cellular biosynthetic processes in response to metabolic stress, and are thus extremely sensitive to glucose deprivation-induced death.2 A central goal of this project is to explore the unique cell survival and metabolic properties of cells with Tsc1 or Tsc2 by screening for compounds that selectively target the Tsc2-/- MEFs by screening both Tsc2-/- and WT MEF cell lines. We hope to better understand these aspects of TSC physiology in order to exploit them for therapeutic benefit.
NCGC IN Cell Assay Protocol:
For quantitative high throughput analysis of mTORC1 signaling, we developed a cell-based assay for immuno-fluorescence based detection of rpS6 phosphorylation on the Acumen Explorer that will be used a platform for the primary small molecule screen. Mouse embryonic fibroblasts (MEFs) are cultured in 1536-well plates using DMEM + 10% FBS. Twenty-four hrs after plating, test compounds (solubilized in DMSO) are delivered and incubated with the cells for 24 hrs at 37 degree Celsius. Following the incubation, media with compound is aspirated and the cells are fixed in 4% paraformaldehyde (PFA) containing PBS + 0.2% TX-100. Next, PFA is aspirated, cells are washed two times with PBS plus 0.2% TX-100 and the cells are blocked for 1 hr at room temperature (blocking buffer: LiCOR Blocking Buffer plus 0.2% TX-100). This is followed by aspiration and staining with Alexa-488 conjugated-phospho-rpS6 Ser235/236 antibody for 2 hours at room temperature (Cell Signaling Technology # 4803, 1:50 dilution in blocking buffer). Cells are washed two times with PBS plus 0.2% TX-100, and stained with 10 uM propidium iodide (PI) for 20-25 minutes for cell number measurement (1:500 dilution of Hoescht staining is also added for IN Cell imaging). Active wells which are selected (based on Acumen results) are imaged on the IN Cell 1000 (GE Healthcare) using the D360/40X and HQ480/40X excitation filters for the Hoechst and Alexa-488 cytoplasmic stains, respectively. The fluorescence emission filters used were HQ460/40M and HQ535/50M for the Hoechst and Alexa-488 cytoplasmic stains, respectively. The normalized phospho-S6 staining is calculated as the ratio of […] for the single concentration rapamycin control ([…] nM) and DMSO columns. […] Inhibition of the pathway is defined based on the normalized phospho-S6 intensity in rapamycin treated cells. Each treatment is reported as the % positive cells in the well, where thresholds are defined by selecting wells with the highest and lowest signal and differentiating between the % non-active and % active populations. […]
A general note: qHTS replaces the single test concentration by a dilution series.
For `CCCN(CCC)CCc1ccc(O)c(O)c1`, the Potency entry was “inactive”. As to `O=C1C=CC(=O)C=C1`, the Potency result is “inactive”.

In the case of `O=C1CC[C@@]2(O)C3Cc4ccc(O)c5c4C2(CCN3CC2CC2)[C@H]1O5` (stereo not given in full), the Potency entry was “inactive”. As for `O=[N+]([O-])c1cc(O)c(O)c([N+](=O)[O-])c1`, the Potency result was “inactive”. As to `N#CCCN`, the Potency entry is “inactive”. To `CC12NC(Cc3ccccc31)c1ccccc12` (stereo not given) belongs “inactive”; to `CN(N=O)c1cc(O)ccc1O`, “inactive”; to `NC(Cc1ccc(N(CCCl)CCCl)cc1)C(=O)O` (stereo not given), “inactive”. To `N#C/C(=C/c1ccc(O)c(O)c1)C(N)=S` belongs “inactive”; to `CCS(=O)(=O)Nc1cccc(C(=C2CCCCC2)c2cnc[nH]2)c1`, “inactive”; to `CCN(CCCl)Cc1ccccc1Br`, “inactive”.

In the case of `CC(C)NP(=O)(NC(C)C)OP(=O)(NC(C)C)NC(C)C`, the Potency entry is “inactive”. With `C[C@]12Cc3cn4c(nc3C=C1CCC1C2CC[C@@]2(C)[C@H]1CC[C@@]2(O)C#N)nc1ccccc14` (stereo not given in full), the Potency result was “inactive”. In the case of `C[N+]1(C)CCc2cc3c(cc2[C@H]1[C@@H]1OC(=O)c2c1ccc1c2OCO1)OCO3`, the Potency entry is “inactive”. With `C=CCN1CCC23c4c5ccc(O)c4O[C@H]2C(=O)CC[C@@]3(O)C1C5` (stereo not given in full), the Potency entry is “inactive”.

Take `CC(C)(C)c1cc(C=C(C#N)C#N)cc(C(C)(C)C)c1O`: the Potency is 2.33 µM (active).

With `COc1ccc2c(c1)[C@@]13CCCC[C@H]1[C@@H](C2)NCC3`, the Potency entry is “inactive”. As to `CCNC(=O)[C@H]1O[C@@H](n2cnc3c(N)ncnc32)[C@H](O)[C@@H]1O`, the Potency result is “inactive”. Regarding `Ic1ccccc1CNC1C2CCN(CC2)C1C(c1ccccc1)c1ccccc1` (stereo not given), the Potency is 6.56 µM (active).

On to `NCCCP(=O)(O)O`, for which the Potency result was “inactive”. On to `C=CCN1CC[C@]23c4c5ccc(O)c4O[C@H]2/C(=N/NC(=O)c2ccccc2)CC[C@@]3(O)[C@H]1C5`, for which the Potency result was “inactive”. As to `N[C@@]1(C(=O)O)CC[C@@H](C(=O)O)C1`, the Potency result was “inactive”. In the case of `O=C(O)c1cc[c]([Hg][Cl])cc1`, the Potency entry was “inactive”. Take `CN1CC[C@@]2(C)c3cc(O)ccc3N(C)C12` (stereo not given in full): the Potency entry was “inactive”. In the case of `OC1CCCCC1N1CCC(c2ccccc2)CC1` (stereo not given), the Potency result was “inactive”. The entry for `CCCN(CCC)C1CCc2cccc(O)c2C1` (stereo not given) is “inactive”; for `CN1CCC(c2c[nH]c3ccc(O)cc23)CC1` it is “inactive”; for `CCCN1CCC[C@@H](c2cccc(O)c2)C1` it is “inactive”. To `COc1ccc(CNC(=O)/C=C/c2ccc3[nH]cc(CCN(C)C)c3c2)cc1` belongs “inactive”; to `Cc1sc2ccccc2c1CC1=NCCN1`, “inactive”; to `C[N+](C)(C)CC#CCN1CCCC1=O`, “inactive”. With `CCCn1c(=O)c2[nH]c(C3CCCC3)nc2n(CCCOC(=O)c2ccc(S(=O)(=O)F)cc2)c1=O`, the Potency result was “inactive”. Consider `CCCCCCC(C)(C)c1ccc([C@@H]2C[C@H](O)CC[C@H]2CCCO)c(O)c1`, for which the Potency result was “inactive”.

Turning to `CO[C@H]1CC=C2CCN3CCC4=C(CC(=O)OC4)[C@]23C1`, the Potency entry is “inactive”.

Take `Clc1cc(I)cc(Cl)c1NC1=NCCN1`: the Potency result is “inactive”. The entry for `Nc1ccc(CCN2CCN(c3cccc(C(F)(F)F)c3)CC2)cc1` is “inactive”. The entry for `COc1ccc2[nH]c3c(c2c1)CCNC3` is “inactive”; for `O=S1(=O)N(CCN2CC=C(c3c[nH]c4cc(F)ccc34)CC2)c2cccc3c2N1CCC3` it is “inactive”. For the compound `CCCC[N+]1(C)C2CC(OC(=O)[C@H](CO)c3ccccc3)CC1C1OC12` (stereo not given in full), the Potency entry was “inactive”.

On to `NCC(CP(=O)(O)O)c1ccc(Cl)cc1` (stereo not given), for which the Potency entry was “inactive”.
